64 compounds from PubChem BioAssay AID597 (National Center for Advancing Translational Sciences (NCATS), 2007) can be followed below.

The campaign covered roughly 68,000 compounds. About 60 (0.09%) were called active. Not all results are given here. A number with no mark means an inactive call. The call rests on the fitted dose curve; in most records, active means well fitted curve in the direction sought with a large enough effect; inconclusive means small, poorly fitted or top-dose-only effect; inactive means flat fitted curve, though single readings scatter.

A short description of this assay: qHTS Assay for Epigenetic Modulators. Further: % of control where 0% means no effect. The settings on record: mouse C127i GFP locus derepression, cytometry, 30 h; series mostly up to 46.1 µM. From the text:
NIH Molecular Libraries Screening Centers Network [MLSCN] NIH Chemical Genomics Center [NCGC] MLSCN Grant: 1 X01 MH079860-01 Assay Provider: Elisabeth D. Martinez, University of Texas SW Medical Center NCGC Assay Overview: The Locus Derepression assay detects the derepression of a GFP reporter that is stably integrated in a region of the genome of murine c127i mammary cells that is presumably silenced. GFP transcription in this construct is controlled by a CMV promoter, which normally is strong and constitutively active. However, this line was selected for lack of constitutive expression of the GFP protein. GFP production can be induced by incubating the cells with histone deacetylase or DNA methyltransferase inhibitors. Compounds that cause derepression of the locus to express GFP are identified by enumerating GFP positive cells using a laser-scanning microplate cytometer. For further details of this screen and follow-up characterization, see R.L. Johnson, W. Huang, A. Jadhav, C.P. Austin, J. Inglese, E.D. Martinez, A Quantitative High-Throughput Screen Identifies Potential Epigenetic Modulators of Gene Expression, Analytical Biochemistry (2008) 375(2):237-48.
NCGC Assay Protocol Summary: Two hundred and fifty cells in 5 uL per well were dispensed into black, clear-bottom 1536-well plates. Twenty-three nL compound was transferred to the assay plate and cells were incubated 30 hours at 37 C. Medium was removed, cells were washed two times with PBS, and GFP-positive cells were enumerated as fluorescent objects between the sizes of 20 to 120 um width and depth using an Acumen Explorer. Keywords: NIH Roadmap, MLSCN, MLI, MLSMR, qHTS, NCGC, qHTS, HDAC, DNMT, HAT, DNA methyltransferases, histone acetyl transferases, histone deacetylases
For `COc1ccc(CNC(=O)C2CCN(S(=O)(=O)N3CCOCC3)CC2)cc1`, the GFP derepression (activation) entry is “inactive”. With `COc1ccc(C(CC(=O)O)NC(=O)Cc2ccccc2)cc1` (centres undefined) the entry was “inactive”; with `COC(=O)c1ccc(N(CC(=O)NC2CCCC2)C(=O)CNC(=O)c2ccco2)cc1`, “inactive”; with `COc1ccc2[nH]c3c(=O)n(Cc4ccco4)cnc3c2c1`, “inactive”. As to `CCCSc1nc2c(c(=O)n(C)c(=O)n2C)n1Cc1ccc(C)cc1`, the GFP derepression (activation) entry is “inactive”. Then `O=C(CN1CCN(C(=O)c2cccc(F)c2)CC1)Nc1ccccc1F`, with “inactive”; and `Cc1cc(N(C)C)cc(C)[n+]1[O-]`, with “inactive”; and `O=C(c1cccc(F)c1)N1CCC2(CCCN(Cc3ccncc3)C2)CC1`, with 0% [at 9.22 µM]. As to `O=c1[nH]c(=O)n([C@H]2C[C@H](O)[C@H](CO)O2)cc1Br`, the GFP derepression (activation) result is “inactive”. With `Cc1cccc(NC(=O)CSc2nc3c(c(=O)[nH]2)CCC3)c1C` the entry was “inactive”; with `Cc1nn(-c2ccccc2)c2[nH]c(C(F)(F)F)cc(=O)c12`, “inactive”; with `COC(=O)c1cc(C(=O)OC)cc(N2C(=O)CC(N3CCN(c4ccccc4)CC3)C2=O)c1` (centres undefined), “inactive”. Then `CSCCC(NS(=O)(=O)/C=C/c1ccccc1)C(=O)N1CCC(C)CC1` (centres undefined), with “inactive”; and `C=CCc1cccc2cc(C(=O)OCC)c(=O)oc12`, with “inactive”. Turning to `COC(=O)c1ccc(CSc2ccccc2C)o1`, the GFP derepression (activation) entry was “inactive”. Then `CCN(c1ccccc1)S(=O)(=O)c1cccc(C(=O)O)c1`, with “inactive”.

On to `COCCn1c(=O)c(-c2cccs2)nc2cnc(N3CCN(C)CC3)nc21`, for which the GFP derepression (activation) is -2.7% [at 9.22 µM]. With `CN(Cc1ccco1)c1ncncc1-c1ccoc1`, the GFP derepression (activation) was 3.4% [at 9.22 µM]. On to `CN/C(=C\[N+](=O)[O-])NCCSCc1csc(CN(C)C)n1`, for which the GFP derepression (activation) result was “inactive”.

`Cc1cccc(Cn2c(N3CCN(c4ccccc4)CC3)nc3c2c(=O)n(C)c(=O)n3C)c1`: the GFP derepression (activation) entry was “inactive”.

Consider `O=C(c1ccc(=O)[nH]c1)N(Cc1ccco1)C1(C(=O)NC2CCCCC2)CCCCC1`, for which the GFP derepression (activation) result is “inactive”. Consider `CCCCC(CC)C(=O)Nc1ccc(Cl)cn1` (centres undefined), for which the GFP derepression (activation) result was “inactive”. As to `O=C(Nc1ccccc1)N[C@H]1C[C@H](C(=O)O)Nc2cc(Cl)cc(Cl)c21`, the GFP derepression (activation) entry is “inactive”. With `CC1(C)CC(=O)c2cc(OCC(=O)NCC3CCCO3)ccc2O1` (centres undefined) the entry was “inactive”. Then `COc1ccccc1CN1CC2(CCN(S(=O)(=O)c3ccccc3)CC2)C1`, with -2.3% [at 9.22 µM]; and `COc1ccc2[nH]c3cc4c(=O)c5cc(OC)ccc5[nH]c4cc3c(=O)c2c1`, with 1.1% [at 9.22 µM]. `Oc1c(C(c2ccccn2)N2CCOCC2)ccc2cccnc12` (centres undefined): the GFP derepression (activation) entry was “inactive”. Then `Cc1ccc(C(c2nnnn2C(C)(C)C)N2CCc3ccccc3C2)cc1` (centres undefined), with “inactive”.

Regarding `CCOC(=O)C1(C(F)(F)F)N=C(N(C)C)OC(N(C)C)=N1`, the GFP derepression (activation) entry is “inactive”.

Take `CCC[C@H]1C(=O)N2C(N(C)C)=Nc3ccc(C)cc3N2C1=O`: the GFP derepression (activation) result was “inactive”.

As to `Cc1cc(N2CCCCC2)nc2ccc(Cc3ccc4nc(N5CCCCC5)cc(C)c4c3)cc12`, the GFP derepression (activation) is -2.2% [at 9.22 µM]. Then `CCOCC(=O)Nc1cc(OC)c(Cl)cc1OC`, with “inactive”; and `COCc1nc2ccccc2n1Cc1ccccc1Br`, with “inactive”; and `O=C(NC1CCCCC1)n1c(=O)oc2cc(S(=O)(=O)N3CCCCC3)ccc21`, with “inactive”. With `COCCn1c(=O)c(-c2cccs2)nc2cncnc21` the figure was 2.3% [at 9.22 µM]; with `O=C(COC(=O)c1ccc2c(c1)OCCO2)NCc1ccccc1`, “inactive”; with `Cc1ccccc1-c1nc(N(C)Cc2ccco2)c2ccccc2n1`, -2.9% [at 9.22 µM].

`COCCn1c(=O)c(-c2ccc(OC)cc2)nc2cnc(Oc3cccc(Cl)c3)nc21`: the GFP derepression (activation) was -2.7% [at 9.22 µM].

Take `O=c1c(-c2ccc(F)cc2)nc2cnc(N3CCOCC3)nc2n1-c1ccccc1`: the GFP derepression (activation) is 2.3% [at 9.22 µM]. In the case of `NC(=O)C1(N2CCCCC2)CCN(C(=O)c2ccc(C#Cc3ccccc3)o2)CC1`, the GFP derepression (activation) result was “inactive”. With `Nc1ccc(-c2nnc(-c3ccc(-c4ccccc4)cc3)o2)cc1` the entry was “inactive”; with `COc1ccc(Cl)cc1NC(=O)C1CC(=O)N(c2ccc(F)cc2)C1` (centres undefined), “inactive”. With `CC1C(c2ccccc2)=[N+]([O-])C2(CCCC2)N1O` (centres undefined), the GFP derepression (activation) entry is “inactive”. With `S=c1c2[nH]cnc2ncn1CCSc1ncnc2nc[nH]c12` the figure was 3.4% [at 9.22 µM]; with `CN1CCN(c2ncncc2-c2ccc(C(=O)N(C)C)cc2)CC1`, -2.3% [at 9.22 µM]. Take `CCCCCNC(=O)Cc1ccc(OC)cc1`: the GFP derepression (activation) entry was “inactive”. For the compound `COC(=O)c1ccc(CSc2nncn2C)cc1`, the GFP derepression (activation) result is “inactive”. As for `CC(C)(C)NC(=O)NC(=O)COC(=O)Cn1c(C(F)(F)F)nc2ccccc21`, the GFP derepression (activation) entry was “inactive”.

For `CC(C)[C@H](CO)Nc1nc(Nc2cc(N)cc(Cl)c2)c2ncn(C(C)C)c2n1`, the GFP derepression (activation) entry was “inactive”. With `C[C@@H](N)[C@@H](C)Cc1ccccc1` the figure was 0% [at 9.22 µM]; with `Cc1cc(NC(=O)CCC(=O)N(c2ccccc2)C(C(=O)NC2CCCC2)c2ccncc2)no1` (centres undefined), “inactive”; with `COc1ccc(C(=O)N2CCC3(CCCN(C(c4ccccc4)c4ccccc4)C3)CC2)cc1`, -2.3% [at 9.22 µM].

Regarding `COc1ccc(-c2cc(C(F)(F)F)n3nc(C(=O)N4CCOCC4)c(Cl)c3n2)cc1`, the GFP derepression (activation) entry is “inactive”.

For `O=C(CS(=O)(=O)c1cn(Cc2cccc(F)c2)c2ccccc12)N1CCCCC1`, the GFP derepression (activation) result is “inactive”. With `O=C(O)c1ccc(COc2c(F)c(F)cc(F)c2F)o1` the entry was “inactive”. `Cc1ccc(Oc2nc3ccccc3n3c(C)nnc23)cc1`: the GFP derepression (activation) entry is “inactive”.

As to `CCC(c1nnnn1C1CCCC1)N1CCN(C(=O)c2ccco2)CC1` (centres undefined), the GFP derepression (activation) result was “inactive”. In the case of `O=C(COc1ccc(F)cc1)N(CC1=CCS(=O)(=O)C1)c1ccccc1`, the GFP derepression (activation) entry was “inactive”. Take `Cc1ccc(S(=O)(=O)N2CCC(C(=O)N[C@@H](C)C(=O)NCCc3ccccc3)CC2)cc1`: the GFP derepression (activation) entry was “inactive”.

As for `O=C(N1CCOCC1)N1CCOCC1`, the GFP derepression (activation) result is “inactive”. In the case of `CC(C)Cc1nc(N2CCOCC2)c(C#N)c2c1CCC2`, the GFP derepression (activation) entry is “inactive”. Then `CCCCCCCCCCCC(=O)O[C@H](CC(=O)O)C[N+](C)(C)C`, with “inactive”. Take `Cc1noc(C)c1-c1nc(Nc2ccccc2)c2ccccc2n1`: the GFP derepression (activation) was -2.9% [at 9.22 µM]. Then `O=C(O)c1nn(-c2ccc(Cl)cc2)c2c1C(=O)c1ccccc1C2=O`, with 4.5% [at 9.22 µM].
